Screens deposited in PubChem by National Center for Advancing Translational Sciences (NCATS).
Tau ThT inhib: inhibitors of human tau fibril formation, thioflavin T binding; AID 1460; P10636; Potency, µM (top dose mostly 57.4 µM), actives largely listed as inhibitors; 270,000 compounds, 2.1% hits; recombinant tau K18 P301L, heparin-induced fibrillization, ThT fluorescence; further: nearly all actives have a fitted effect of over 55% in size
Target sequence (P10636 561-689 P618L limits assumed): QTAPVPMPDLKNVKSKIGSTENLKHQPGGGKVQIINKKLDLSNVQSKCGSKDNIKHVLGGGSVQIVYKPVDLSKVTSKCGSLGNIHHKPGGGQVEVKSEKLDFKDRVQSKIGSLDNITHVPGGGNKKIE
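In this qHTS, human K18 P301L tau is incubated with compound and heparin for 6 hr at 37 C, and Thioflavin T fluorescence then reports fibril load.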
ALDH1A1 inh: inhibitors of human aldehyde dehydrogenase 1A1. P00352. Potency, µM (titrated, usually from 75.3 µM), most hits filed as inhibitors. Purified ALDH1A1, NADH fluorescence, propionaldehyde substrate. 220,000 compounds, 7.3% hits; active means well fitted inhibition curve with a large enough effect, not every such curve was filed as active; inconclusive means small, poorly fitted or top-dose-only effect, or another doubt; inactive means no such curve, though single readings can be large or run the other way
HPGD block: blocks human HPGD enzyme activity; P15428; purified HPGD, NADH fluorescence kinetic, PGE2 substrate; Potency, µM, usual class: inhibitors; 150,000 compounds, 4.3% hits; active means well fitted inhibition curve with a large enough effect, not every such curve was filed as active; inconclusive means small, poorly fitted or top-dose-only effect, or another doubt; inactive means no such curve, though single readings can be large or run the other way
Target sequence (P15428 whole entry, looked up): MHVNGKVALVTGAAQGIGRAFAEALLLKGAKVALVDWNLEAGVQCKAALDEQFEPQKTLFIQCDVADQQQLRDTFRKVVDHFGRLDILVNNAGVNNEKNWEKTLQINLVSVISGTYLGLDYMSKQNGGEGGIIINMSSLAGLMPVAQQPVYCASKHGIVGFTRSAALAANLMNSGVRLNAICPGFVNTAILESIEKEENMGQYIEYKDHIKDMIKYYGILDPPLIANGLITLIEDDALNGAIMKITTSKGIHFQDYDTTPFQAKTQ
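NADH formation kinetics: reaction with 30 uM PGE2 and 1 mM NAD+ (final), 20 nM enzyme, Tris-HCl pH 8 with Tween 20, after 15 min compound preincubation at room temperature. Fluorescence change, last versus first of five reads.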
NPSR antag: blocks cAMP signaling of the human neuropeptide S receptor; Q6W5P4; CHO-NPSR cells, cAMP TR-FRET, antagonist mode; Potency, µM (highest dose often 38.3 µM), usual class: inhibitors; 220,000 compounds, 1% hits; further: nearly all actives have a fitted effect of over 50% in size
Tau FP inhib: inhibitors of human tau fibril formation; P10636; K18 P301L tau heparin fibrillization, Alexa594 FP, 6 h; Potency, µM (series often up to 57.7 µM), actives largely listed as inhibitors; 280,000 compounds, 0.39% hits; AID 1468; further: nearly all actives have a fitted effect of over 55% in size
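FP of Alexa 594-tau after heparin (20 uM) induction. Substrate: human K18 P301L, 15 uM unlabeled, 0.24 uM labeled. Buffer 100 mM sodium acetate pH 7. 6 hr, 37 C.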
Tau fluor counter: counter-screen for tau fibril formation inhibitors; tau K18 P301L (four-repeat tau fragment) Alexa594 fluorescence, heparin fibrillization; Potency, µM (doses to about 57.7 µM); 280,000 compounds, 0.93% hits; AID 1463; further: nearly all actives have a fitted effect of over 55% in size
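Human K18 P301L tau (15 uM unlabeled plus 0.24 uM Alexa 594-labeled, final) in 100 mM sodium acetate pH 7 was mixed with compound and 20 uM heparin and incubated 6 hr at 37 C.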
Hits are given with their value; n = inactive; u = inconclusive; x = not tested or not shown; [ ] = dose if it differs, or a comment. Compounds with a hit are over-represented: about 9.5% of the library has one in this group of screens. Unless noted, the call rests on the fitted dose curve; in most records, active means well fitted curve in the direction sought with a large enough effect; inconclusive means small, poorly fitted or top-dose-only effect, or another doubt; inactive means no such curve, though single readings can be large; an effect the other way counts as inactive or inconclusive.

SMILES	Tau ThT inhib	ALDH1A1 inh	HPGD block	NPSR antag	Tau FP inhib	Tau fluor counter
COc1ccc(-c2cc(C(=O)Oc3ccc(Br)cc3)c3ccccc3n2)cc1	n	x	x	x	n	n
O=C(C1CCN(S(=O)(=O)c2cccc3cccnc23)CC1)N1CCc2ccccc21	n	u	n	n	n	n
CCN(CC)c1ccc(NC(=O)CSc2nnc3nc(C)cc(C)n23)cc1	n	u	16µM	u	n	n
COc1ccc(Cn2nnnc2C(c2ccccc2Cl)N2CCN(C3CCCC3)CC2)cc1 (stereo not given)	n	n	x	u	n	n
COc1ccc(-c2ccc(=O)n(Cc3cccc([N+](=O)[O-])c3)n2)cc1	u	n	x	n	n	u
CCSCc1nnc(SCC(=O)Nc2nc(C)cs2)n1C	n	n	x	n	n	n
CSc1sc(C(=O)NCC2CC2)c(-c2cccs2)c1C#N	n	8.9µM	x	n	n	n
CSc1nsc(/C=C/Nc2ccc(Cl)cc2)c1C#N	15.8µM	7.94µM	n	n	n	u
COc1ccc(CCNC(=O)c2ccc3c(=O)n(Cc4ccco4)c(=S)[nH]c3c2)cc1OC	u	2.5µM	n	n	n	n
O=C(Nc1ccc(Cl)cc1)c1cccc(N2C(=O)C3C4CCC(C4)C3C2=O)c1 (stereo not given)	n	n	31.6µM	n	n	n
C=C1C[C@@]23CC4C5[C@@]6(C)C[C@H](O)C[C@@]57C2[C@H](O)[C@@H]1[C@H](O)[C@H]3[C@H]7N4C6	n	n	n	x	n	n
COc1cc(CNc2nc(C)c([N+](=O)[O-])c(C)c2C#N)cc(OC)c1	n	3.98µM	n	n	u	n
COc1cc2ccccc2cc1C(=O)N1CCN(C)CC1	n	u	u	n	n	n
O=C(/C=C\c1ccco1)Nc1ccc(N2CCN(C(=O)c3ccccc3)CC2)cc1	11µM	n	n	n	n	u
CCN1CCN(Cc2ccc(NC(=O)c3cc(NC(=O)c4cncc(-c5ccc(C#N)cc5)c4)cc(OC)c3)cc2C(F)(F)F)CC1	n	x	x	n	8.9µM	u
Cc1cc(Cl)c(S(=O)(=O)N2CCN(c3ccc(F)cc3)CC2)cc1OCC(=O)NC1CCCCC1	n	n	n	n	n	n
Cc1nc(N)sc1-c1csc(Nc2ccc(Cl)cn2)n1	7.9µM	n	n	n	n	14µM[quencher]
COc1ccc(S(=O)(=O)N2CCC(C(N)=O)(N3CCCCC3)CC2)cc1	n	18µM	n	n	n	n
S=C(Nc1ccccc1)c1ccccn1	u	n	n	3.98µM	n	n
CCOC(=O)C1=C(CC)Nc2ccccc2N=C1NC(=O)Cn1cnc2ccccc2c1=O	n	n	n	n	n	n
CCCOc1ccc(NC(=O)CC2C(=O)N(Cc3ccccc3)C(=S)N2Cc2cccs2)cc1 (stereo not given)	n	u	n	n	n	n
COc1ccc(CCNC(=O)C(=O)NCc2ccc(C(C)C)cc2)cc1OC	n	0.79µM	n	n	n	n
Nc1ccccc1O	x	n	n	x	x	x
CNc1nc(-c2ccc(N(C)C)cc2)nc2ccccc12	u	n	u	x	n	u
O=[N+]([O-])c1ccc(O)c2ncccc12	u	u	n	n	u	n
SMILES	Tau ThT inhib	ALDH1A1 inh	HPGD block	NPSR antag	Tau FP inhib	Tau fluor counter
Cc1ccccc1NC(=O)Nc1ccc2nc(N3CCN(C)CC3)cc(C)c2c1	u	x	x	x	u	14µM[quencher]
CCOC(=O)C1=C(C)NC(=O)NC1C (stereo not given)	n	n	n	n	n	n
COc1ccc(CCNC(=O)C(C)Sc2ccc(C)cc2)cc1OC (stereo not given)	n	n	n	n	n	n
CN(C)c1ccc(CN(C(=O)c2ccco2)C2CCS(=O)(=O)C2)cc1 (stereo not given)	n	7.1µM	n	n	n	n
CCN1/C(=C/c2ccc3cc(C)ccc3[n+]2C)Sc2ccc3sccc3c21	1.6µM	u	x	u	n	3.2µM[fluorescent]
CC(=O)c1cccc(NC(=O)c2c(-c3ccccc3)c(-c3ccccc3)nn(C)c2=O)c1	n	x	x	x	n	n
CCC(C)NC(=O)c1ccccc1NC(=O)COc1ccc(OC)cc1 (stereo not given)	n	n	n	n	n	n
Cc1cc(C)cc(N=C2NC(=O)/C(=C/c3cccs3)S2)c1	u	n	n	n	u	u
Cc1cccc(N2C(=O)N(Cc3cccc(C#N)c3)c3ccccc3S2(=O)=O)c1	n	x	x	x	n	u
O=C(NC1(O)C(=O)c2ccccc2C1=O)c1ccccc1	2.8µM	1.4µM	n	n	u	n
CC(C)C(=O)N[C@@H]1CCCN1C(=O)/C=C\c1ccccc1	n[11.5 µM]	n[13.5 µM]	x	x	n[11.6 µM]	n[11.6 µM]
CC1=NN(C(N)=S)C(=O)C1N=Nc1ccccc1C (stereo not given)	10µM	5µM	n	n	n	n
CCN1CCc2c(sc(NC(=O)Nc3ccc(Cl)c(Cl)c3)c2C(N)=O)C1	u	n	n	n	n	u
CCn1c2ccccc2c2cc(/C=N/n3cn[nH]c3=S)ccc21	u	22µM	16µM	u	n	u
Cc1nn(Cc2ccccc2)c(C)c1NC(=O)CCCn1nc(C)c([N+](=O)[O-])c1C	n	u	n	n	n	n
Cc1cccc(N2CCc3c2nc2ccc(Br)cc2c3N)c1	28.2µM	u	n	n	u	15.8µM[quencher]
COc1ccc(CN(C(=O)c2cnccn2)C(C(=O)Nc2ccc(F)cc2)c2ccccc2)cc1 (stereo not given)	n	10µM	n	n	n	n
O=c1cc[nH]c2ccc(OC(F)(F)F)cc12	n	x	x	n[7.67 µM]	n	n
Cc1ccc(C(=O)NC=C(Cl)Cl)cc1	n	n	28µM	n	n	n
CCn1c2ccc(C)cc2c2nnc(SCCN3CCOCC3)nc21	n	25.1µM	x	n	n	n
Cn1c(C(=O)N2CCCc3ccccc32)cc2sccc21	n	7.94µM	15.8µM	u	n	n
O=C(CN(Cc1ccccc1)S(=O)(=O)c1ccccc1)N/N=C/c1ccc2c(c1)OCO2	n	u	11µM	u	n	u
Cc1cccc(NNC(N)=S)c1C	u	13µM	x	n	u	n
O=C(NNC(=O)c1cc(O)c(O)c(O)c1)NC1CCCCC1	u	n	u	n	n	n
